Experiment in all cases: NCI-60 one-dose screen, 48 h (100 = growth as untreated, 0 = no growth, -100 = all killed)
Common to all, as to conditions: 10 µM unless noted

For assay [1], the system named is DU-145 prostate.
Assay [2] concerns K-562 leukemia.
Assay [3] concerns MALME-3M melanoma.
Assay [4] relates to MDA-MB-231 breast.
Assay [5] relates to SF-268 CNS.
Assay [6] relates to SF-295 CNS.
The test system of assay [7] is SF-539 CNS.
Assay [8] deals with UACC-257 melanoma.
Assay [9] deals with M14 melanoma.
The test system of assay [10] is HCT-15 colon.
The test system of assay [11] is HT29 colon.
Assay [12] concerns SNB-75 CNS.
The test system of assay [13] is SNB-19 CNS.
The test system of assay [14] is U251 CNS.
Assay [15] has as its system PC-3 prostate.
Assay [16] has as its system SK-MEL-5 melanoma.
In assay [17] the test system is UACC-62 melanoma.
Assay [18] has as its system LOX IMVI melanoma.
Assay [19] has as its system SK-MEL-28 melanoma.
The test system of assay [20] is RXF 393 renal.

Compounds without any hit were thinned out: in the full panel of roughly 83,000, 20% have a hit.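 Activity criterion: percent growth below 10, measured after cells in 96-well plates were exposed to a single compound concentration for 48 hours.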 Unmarked numbers belong to inactive results. The source made the active and inactive calls.

As to `Cc1cn(C2CC(F)C(CO)O2)c(=O)[nH]c1=O` (stereo not given), the growth is 108% in assay [1]; 58.3% in assay [2]; 85.1% in assay [3]; 98.3% in [4]; 103% in assay [5]; 76.8% in assay [6]. In addition, the growth in [7] was 107%; in assay [8], 91.8%; in [9], 89%; in [10], 107%; in assay [11] it was 98.9%; in assay [12], 81.8%. Further, the growth in [13] is 90.1%; in assay [14], 96.7%; in assay [15] it was 93.8%; in assay [16], 74.4%; in assay [17], 81.1%; in [18] it was 97.7%. Besides, the growth in assay [19] is 105%.
With `Nc1c(C(=O)O)[nH]c(=O)[nH]c1=O`, the growth in assay [1] was 110%; in assay [2], 86.9%; in assay [3] it was 110%; in [20], 93.5%; in assay [5] it was 98.7%; in assay [6], 99.7%. Also, the growth is 103% in [7]; 75.7% in [8]; 103% in assay [9]; 104% in [10]; 92.7% in [11]; 98% in [12]. In addition, the growth in assay [13] is 104%; in assay [14], 91.9%; in assay [15], 94.4%; in assay [16], 103%; in [17] it was 89%; in [18], 97.6%. The growth in [19] was 109%.
Take `Cc1ccc[n+](CC(=O)c2cccc3ccccc23)c1`: the growth is 115% in assay [1]; 102% in [2]; 97.3% in assay [3]; 130% in assay [4]; 105% in [20]; 103% in assay [5]. In addition, the growth in [6] was 97.1%; in [7] it was 93.2%; in assay [8], 112%; in [9], 98.3%; in [10], 102%; in assay [12], 96.2%. The growth was 107% in assay [13]; 101% in assay [15]; 99.7% in assay [16]; 111% in [17]; 104% in [18]; 105% in [19].
As for `Cc1cccc(NC(=O)CCc2ccc(N3C(N)=NC(N)=NC3(C)C)cc2)c1`, the growth is 50.9% in [1]; 23.3% in assay [2]; 47.2% in assay [3]; 63.4% in [4]; 33.8% in [5]; 64.9% in assay [6]. Besides, the growth in assay [7] is 23.9%; in assay [8] it was 28.2%; in [9], 64.8%; in assay [10], 103%; in assay [11], 17.1%; in [12], 60.2%. In addition, the growth in [13] was 37%; in assay [14], 36.9%; in assay [15] it was 10.5%; in assay [16], 26.9%; in [17] it was 24.6%; in [18] it was 18.7%. In addition, the growth in assay [19] was 69.9%.
`CC1(C)N=C(N)N=C(N)N1c1ccc(F)c(C(F)(F)F)c1`: the growth in [1] was 38.5%; in assay [2], 16.9%; in assay [3] it was 74.1%; in [4] it was 73.5%; in [5], 23.2%; in assay [6], 19.5%. The growth in [7] is 23.2%; in assay [8], 25.2%; in [9] it was 24%; in assay [10], 45.8%; in [11] it was 19.3%; in [12], 59%. The growth in assay [13] was 44%; in [14], 47.2%; in assay [15], 34.3%; in assay [16], 22.8%; in assay [17], 24.3%; in [18], 21.4%. For the same compound, in [19], the growth was 97.8%.
For `CC(CN(C)C)CN1c2ccccc2CCc2ccccc21` (stereo not given), the growth was 106% in assay [1]; 65.4% in assay [2]; 88.8% in assay [3]; 85.9% in [4]; 93% in assay [5]; 87.5% in assay [6]. The growth is 90.5% in assay [7]; 105% in assay [8]; 52.3% in assay [9]; 89.9% in assay [10]; 56.7% in [11]; 66.9% in assay [12]. Also, the growth in [13] was 96.8%; in assay [14] it was 85.6%; in assay [15] it was 66.7%; in assay [16], 77.9%; in assay [17], 77.1%; in assay [18], 74.5%. The growth in [19] is 84.9%.
As to `CN(C)C(=O)Nc1nc2cc(Cl)c(Cl)cc2[nH]1`, the growth in assay [1] is 4.55% (active); in assay [2], -10% (active); in assay [3] it was 47.4%; in assay [4], 46.1%; in assay [5] it was 36.5%; in assay [6] it was 9.99% (active). In addition, the growth in [7] was -24.7% (active); in assay [8] it was 17%; in assay [9] it was -66.9% (active); in assay [10], 26.1%; in [11] it was 5.63% (active); in [12], 14.7%. For the same compound, the growth in assay [13] was 27%; in [14], 25.6%; in [15], 18.9%; in assay [16] it was 19%; in assay [17] it was 23.1%; in assay [18], 47.8%. Further, the growth in assay [19] was 73.4%.
As to `Clc1ccc(CN2COc3c(ccc4cccnc34)C2)cc1Cl`, the growth was 6.34% (active) in assay [1]; -34.2% (active) in assay [2]; -11.3% (active) in assay [3]; 19.7% in assay [4]; -3.19% (active) in assay [5]; -18.6% (active) in [6]. The growth in assay [7] was -36.7% (active); in assay [8] it was -35.1% (active); in assay [9], -3.94% (active); in assay [10], 16.3%; in assay [12], 9.33% (active); in [13], 18.5%. For the same compound, the growth in assay [14] is 9.29% (active); in assay [15], 27.9%; in [16] it was -1% (active); in assay [17] it was -38% (active); in [18] it was 2.29% (active); in assay [19] it was 33.5%.

Source of the values: PubChem BioAssay (NCI).
